High-throughput results (PubChem BioAssay)
Hits are enriched below; roughly 2.4% of the tested compounds scored in any of these assays.
TLR9-MyD88 block: inhibitors of TLR9-MyD88 association in cells, primary screen, cell-based, CHO, BLA complementation, fluorescence; CCF4 FRET ratio; 340,000 tested, 0.21% active; inhibition, % at 4.98 µM; Toll-like receptor 9 (Homo sapiens) + Myeloid differentiation primary response protein …;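 active = inhibition above the mean over all tested compounds plus 3 SD, cut at about 21% in these data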;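 note: 0% = DMSO only wells and 100% = clavulanate BLA inhibitor control wells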
TLR4-MyD88 BLA: inhibitors of TLR4-MyD88 association in cells, primary screen, cell-based, HeLa CL3-4, BLA complementation, FRET ratio | Toll-like receptor 4 (Homo sapiens) + Myeloid differentiation primary response protein … | HeLa CL3-4 TLR4/MyD88 BLA complementation | 200,000 tested, 0.18% active | inhibition, % at 8.4 µM | AID 861, 2007; in the data active = inhibition above about 25%;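 note: 0% = vehicle and 100% = reference inhibitor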
HSF1 inh: HSF1 inhibitors in luciferase reporter cells, primary screen, cell-based, NIH3T3, luminescence; NIH3T3-HGL HSE-luciferase, MG132-induced, luminescence 8 h; stronger effect = lower value; 300,000 tested, 0.77% active; activity change, negative = inhibition, % at 7.5 µM (by protocol); AID 2098, 2009;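 active = more than half of replicate wells show activity change below -50%, luminescence cut by over half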;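 note: luciferase reports HSF-1 transcriptional activity via heat shock element; 0% = median of DMSO wells and -100% = zero luminescence signal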
NOD2-RIPK2 inh: NOD2-RIPK2 binding disruptors in cells, primary screen, fluorescence, CHO cells, BLA complementation. Receptor-interacting serine/threonine-protein kinase 2 (Homo sapiens), O43353. CCF4 ratio. inhibition, % at 4.98 µM. 360,000 tested, 0.38% active. AID 624267, 2012; in the data active = inhibition above about 21%;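 note: 0% = vehicle only and 100% = reference blocker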
Target sequence (O43353 whole entry, looked up): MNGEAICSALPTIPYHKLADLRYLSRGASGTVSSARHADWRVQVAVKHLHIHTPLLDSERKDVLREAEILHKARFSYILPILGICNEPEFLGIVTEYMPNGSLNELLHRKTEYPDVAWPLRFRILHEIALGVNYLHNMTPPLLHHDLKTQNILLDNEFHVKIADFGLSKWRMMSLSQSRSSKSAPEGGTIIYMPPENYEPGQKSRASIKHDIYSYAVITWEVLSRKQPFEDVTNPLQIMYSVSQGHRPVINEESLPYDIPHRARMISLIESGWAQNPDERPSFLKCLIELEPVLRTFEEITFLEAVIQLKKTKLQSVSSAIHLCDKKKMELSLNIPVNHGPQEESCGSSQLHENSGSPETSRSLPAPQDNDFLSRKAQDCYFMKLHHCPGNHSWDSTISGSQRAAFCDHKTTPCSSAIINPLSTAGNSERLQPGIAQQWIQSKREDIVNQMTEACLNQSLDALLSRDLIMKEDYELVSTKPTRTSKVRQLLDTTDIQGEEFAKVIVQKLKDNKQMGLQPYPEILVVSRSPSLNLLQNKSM
HSF-1 act: HSF-1 activators, primary screen, NIH3T3-HGL cells, MG132 stress, luminescence, single point. NIH3T3-HGL HSF-1 luciferase reporter, 8 h; 100% = twice DMSO control signal. activation, % at 9 µM. 300,000 tested, 1.7% active;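 active = mean replicate activation of at least 50% with a set share of replicates each reaching 50%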;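 note: 0% = median of the neutral control wells and 100% = twice that signal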
Active calls of the source: *; nt = no result given.

SMILES	TLR9-MyD88 block	TLR4-MyD88 BLA	HSF1 inh	NOD2-RIPK2 inh	HSF-1 act
Cc1ccc2c(COC(=O)c3ccccc3Br)cc(=O)oc2c1	-4.5	nt	44.2	-13.2	88.0*
COc1cc(/C=N/NC(=O)c2ccccc2NS(=O)(=O)c2cccs2)ccc1O	-10.1	nt	nt	-9.2	nt
COc1cc(/C=C2\CC/C(=C\c3cc(OC)c(O)c(OC)c3)C2=O)cc(OC)c1O	-9.0	8.5	nt	2.6	nt
Cc1ccc(NC(=O)CCSc2nnc(-c3ccco3)o2)cc1	-10.5	2.9	1.1	-8.0	-8.1
CCOc1cc(/C=C2/C(=O)ON=C2C)ccc1OCc1ccccc1	nt	9.2	3.2	nt	-4.6
O=C(O)c1cccc(Nc2ccnc(Nc3cccc(C(=O)O)c3)n2)c1	1.2	nt	-54.5*	-8.0	-60.3
CC1CC1C(=O)Nc1nc2ccc(Cl)cc2s1 (stereo not drawn)	0.8	nt	44.2	-7.5	61.1*
CCN(CC)c1ncccc1C(=O)NCc1cccs1	-0.3	2.8	-2.3	-4.2	2.1
O=C(c1ccccn1)c1ccc2ccccc2n1	nt	nt	33.6	-2.0	59.4*
CCc1c(C)nc(SCC(=O)Nc2ccc(Br)cc2)[nH]c1=O	4.2	-3.0	2.6	-3.8	3.1
COc1ccc(N(C(=O)c2ccco2)C(C(=O)NC2CCCC2)c2cccs2)cc1 (stereo not drawn)	9.1	-5.1	15.2	-7.3	66.3*
CC(=O)Nc1ccc(N/C=C/C(=O)C(C)(C)C)cc1	-0.5	-6.3	34.7	-1.7	62.6*
COc1cc(OC)c2c(-c3cccc(-c4ccc(CO)cc4)c3)cc(=O)oc2c1	4.9	nt	nt	23.2*	nt
N#Cc1ccccc1S(=O)(=O)N1CCN(C(=O)C2COc3ccccc3O2)CC1 (stereo not drawn)	6.3	nt	nt	-3.6	nt
CCCCCCCN(C(=O)CCl)c1ccccc1C	-3.6	-7.7	33.9	-6.7	93.8*
CC(C)C1N=C(c2ccc3c(c2)OCO3)CC(c2ccccc2O)N1 (stereo not drawn)	-2.2	1.2	71.3	9.8	75.4*
CC(=O)Nc1ccccc1	3.7	nt	nt	0.7	nt
Cc1cccc(Nc2ncccc2C(=O)O)c1C	-8.4	-0.7	-58.4*	-5.6	-67.0
O=C(NCCOc1ccccc1)c1cc(S(=O)(=O)N2CCOCC2)ccc1F	6.0	nt	0.8	-17.6	-8.4
Cc1nc2cc(NC(=O)NCc3ccc4c(c3)OCO4)ccc2o1	-2.5	-4.0	-6.0	-9.3	5.6
Oc1cccnc1Sc1cccc(C(F)(F)F)c1	-3.4	nt	39.3	-4.1	85.7*
COc1cccc(OCCCOc2ccc([N+](=O)[O-])cc2Cl)c1	2.7	0.5	-0.5	-1.9	2.6
COc1cc(C2/C(=C(\O)c3ccc4c(c3)CC(C)O4)C(=O)C(=O)N2CC2CCCO2)cc(OC)c1OC (stereo not drawn)	1.1	nt	-1.7	-5.0	-11.3
O=C(CSc1nnc(-c2ccccn2)o1)Nc1ccccc1Cl	4.4	nt	16.6	-6.1	51.4*
CCn1c(=O)c(C(=O)Nc2ccccc2F)c(O)c2ccccc21	-7.5	nt	-77.8*	1.6	-82.0
SMILES	TLR9-MyD88 block	TLR4-MyD88 BLA	HSF1 inh	NOD2-RIPK2 inh	HSF-1 act
CCOc1ccccc1-c1nc(-c2ccc(C)nc2OC)no1	-6.0	-3.4	22.6	3.6	62.1*
Cc1cccc(C(=O)Oc2ccc(/C=N/NC(=O)c3ccccc3O)cc2)c1	-9.2	1.4	52.9	-10.1	55.2*
NCCCCCc1nnc(SCc2ccccc2Cl)o1	-13.2	-4.3	-9.0	0.8	-17.2
CC(=O)N1N=C(c2ccco2)CC1c1cccs1 (stereo not drawn)	-3.3	2.6	12.5	-21.9	15.4
C=CCN(C(=O)c1csnn1)C(C(=O)NC1CCCC1)c1ccc(OC)cc1 (stereo not drawn)	-0.7	nt	-26.0	-6.7	-40.2
O=C1/C(=C/c2ccccc2Cl)SC(=S)N1CCC(=O)N1CCCCC1CCO (stereo not drawn)	0.4	nt	39.2	1.1	68.3*
Fc1ccc(Nc2ccnc(Nc3ccc(F)cc3)n2)cc1	-1.6	0.3	32.5	9.1	72.4*
Cn1cc(Cl)c(C(=O)Nc2nc3ccc(Cl)cc3s2)n1	-7.0	1.1	23.3	-6.8	57.4*
CCc1cccc(NC(=O)COC(=O)c2cc([N+](=O)[O-])ccc2N2CCOCC2)c1	2.7	nt	2.6	-6.6	-0.5
O=C(N/N=C/C(Br)=C/c1ccccc1)c1ccncc1	4.0	nt	8.4	3.8	34.2
CCCCC(=O)/C=C/n1c(=S)oc2ccccc21	-4.3	-3.1	176.0	-9.7	216.9*
COC(=O)c1ccc(NC(=O)C(=O)c2cccn2C)cc1	-2.4	-15.3	20.0	-11.6	60.7*
